Reference: PubChem BioAssay (Tox21)
“And” between values parts separate entries of the source, which are not always exact repeats. Equal entries are not always repeated. The source made the active and inactive calls. Unless noted, calls follow the shape of the dose curve; as a rule, active = well fitted curve in the direction sought with a large enough effect in the repeat runs; inconclusive = weak or mixed curves; inactive = no such curve, though single readings can be large; an effect the other way counts as inactive or inconclusive.

Columns and labels:
[1] = qHTS assay to identify small molecule antagonists of the glucocorticoid receptor (GR) signaling pathway - cell viability counter screen (AID 720693); also: nearly all actives have a fitted effect of over 55% in size
[2] = qHTS assay for identifying genotoxic compounds that show differential cytotoxicity against isogenic chicken DT40 cell lines with known DNA damage response pathways - wild type cell line (AID 743012); also: nearly all actives have a fitted effect of over 60% in size; also: potency is read from the fitted curve at half-maximal effect
Method in brief: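 Wild type DT40, 300 cells/well, ~0.5 h settle at 37 C/5% CO2; compounds in DMSO added by pintool; 40 h at 37 C/5% CO2; CellTiter-Glo, 30 min RT; luminescence.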

[3] = target: Androgen receptor (Homo sapiens) (UniProt P10275); assay: qHTS assay to identify small molecule antagonists of the androgen receptor (AR) signaling pathway (AID 743035; active = well fitted inhibition curve with a large enough effect in the signal ratio in the repeat runs, not every such curve was filed as active; inconclusive = weak or mixed curves, or effect the other way; inactive = no such curve, though single readings can be large or run the other way; the % refers to the signal ratio)
Method in brief: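 Fluorescence from a beta-lactamase FRET substrate (LiveBLAzer B/G, 2 h, room temperature) measured inhibition of R1881-stimulated signaling in GeneBLAzer AR-UAS-bla HEK293 cells exposed to compound for 16 h at 37C.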

[4] = target: Androgen receptor (Homo sapiens) (UniProt P10275); assay: qHTS assay to identify small molecule agonists of the androgen receptor (AR) signaling pathway (AID 743036; active = well fitted activation curve with a large enough effect in the signal ratio in the repeat runs, with a control signal flat, not every such curve was filed as active; inconclusive = weak or mixed curves, or effect the other way; inactive = no such curve, though single readings can be large or run the other way; the % refers to the signal ratio)
Method in brief: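 AR-bla HEK293 cells, 2,000/well; 4 h preincubation 37C/5% CO2; compound (DMSO) 16 h at 37C; LiveBLAzer B/G FRET substrate 2 h RT; fluorescence intensity read-out.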

[5] = qHTS assay to identify small molecule antagonists of the androgen receptor (AR) signaling pathway using the MDA cell line - cell viability counter screen (AID 743041; also: nearly all actives have a fitted effect of over 45% in size)
Method in brief: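 MDA-kb2 AR-luc cells (MMTV-luciferase, AR/GR responsive) treated with compounds plus R1881 agonist for 16 h at 37C. CellTiter-Fluor added at 15.5 h; fluorescence read after 30 min in the same wells.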

[6] = target: Androgen receptor (Homo sapiens) (UniProt P10275); assay: qHTS assay to identify small molecule antagonists of the androgen receptor (AR) signaling pathway using the MDA cell line (AID 743042; also: nearly all actives have a fitted effect of over 55% in size; also: potency is read from the fitted curve at half-maximal effect)
Method in brief: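 MDA-kb2 breast carcinoma cells carrying MMTV-luciferase (AR/GR responsive) were co-treated with compounds and the agonist R1881 for 16 h at 37C. Inhibition read as ONE-Glo luminescence; CellTiter-Fluor fluorescence measured in parallel for cytotoxicity.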

[7] = qHTS assay to identify small molecule antagonists of the thyroid receptor (TR) signaling pathway (AID 743065); also: series mostly up to about 70 µM; nearly all actives have a fitted effect of over 55% in size
Method in brief: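 GH3.TRE-Luc rat pituitary cells (two TREs driving luciferase) were dosed with compound, then stimulated with 1 nM T3 (final) for 23.5 h at 37 C. ONE-Glo luminescence was the read-out, with CellTiter-Fluor fluorescence as the cytotoxicity counter-screen.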

[8] = tested on: thyroid hormone receptor (rat, GH3 cells); assay: qHTS assay to identify small molecule agonists of the thyroid receptor (TR) signaling pathway (AID 743066; calls by dose curve)
[9] = target: Estrogen receptor (Homo sapiens) (UniProt P03372); assay: qHTS assay to identify small molecule antagonists of the estrogen receptor alpha (ER-alpha) signaling pathway (AID 743069; active = well fitted curve in the direction sought with a large enough effect in the signal ratio in the repeat runs, not every such curve was filed as active; inconclusive = weak or mixed curves, or effect the other way; inactive = no such curve, though single readings can be large or run the other way; the % refers to the signal ratio; also: potency is read from the fitted curve at half-maximal effect)
Method in brief: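 HEK293 ER-alpha-UAS-bla GripTite cells, held overnight in 2% charcoal-stripped FBS, 5,000 cells/well, preincubated 4 h, then compound plus 17beta-estradiol for 18 h at 37C. Beta-lactamase read by LiveBLAzer B/G FRET substrate, 2 h at room temperature.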

[10] = qHTS assay to identify small molecule antagonists of the estrogen receptor alpha (ER-alpha) signaling pathway - cell viability counter screen (AID 743074; calls by dose curve;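 also: HEK293 cells carrying ER-alpha-UAS-bla reporter stimulated with 17beta-estradiol; nearly all actives have a fitted effect of over 45% in size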)
[11] = target: Estrogen receptor (Homo sapiens) (UniProt P03372); assay: qHTS assay to identify small molecule agonists of the estrogen receptor alpha (ER-alpha) signaling pathway (AID 743075; calls by dose curve)
[12] = target: Estrogen receptor (Homo sapiens) (UniProt P03372); assay: qHTS assay to identify small molecule agonists of the estrogen receptor alpha (ER-alpha) signaling pathway using the BG1 cell line (AID 743079); also: nearly all actives have a fitted effect of over 20% in size; also: potency is read from the fitted curve at half-maximal effect
[13] = qHTS assay to identify small molecule antagonists of the estrogen receptor alpha (ER-alpha) signaling pathway using the BG1 cell line (AID 743080; calls by dose curve;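 also: BG1 cells stimulated with 17beta-estradiol alongside compound; series mostly up to about 70 µM; nearly all actives have a fitted effect of over 25% in size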)
Method in brief: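 BG1-Luc-4E2 cells (endogenous full-length ER-alpha, stable 4×ERE-luciferase) were starved 5 days in phenol-red-free medium with 10% charcoal-stripped FBS, plated 24 h, then given compound plus 17beta-estradiol for 21.5 h at 37 C; ONE-Glo luminescence read after 30 min.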

[14] = qHTS assay to identify small molecule antagonists of the estrogen receptor alpha (ER-alpha) signaling pathway using the BG1 cell line - cell viability counter screen (AID 743081);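 also: compound given together with 17beta-estradiol as the ER stimulus; series mostly up to about 70 µM; nearly all actives have a fitted effect of over 45% in size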
Aromatase (Homo sapiens) = Aromatase (Homo sapiens) (UniProt P11511); assay: qHTS assay to identify aromatase inhibitors (AID 743083); also: nearly all actives have a fitted effect of over 55% in size; also: potency is read from the fitted curve at half-maximal effect
[15] = qHTS assay for identifying genotoxic compounds that show differential cytotoxicity against isogenic chicken DT40 cell lines with known DNA damage response pathways - Rad54/Ku70 mutant cell line (AID 743015); also: nearly all actives have a fitted effect of over 60% in size; also: potency is read from the fitted curve at half-maximal effect
[16] = qHTS assay to identify small molecule antagonists of the androgen receptor (AR) signaling pathway - cell viability counter screen (AID 743033; also: nearly all actives have a fitted effect of over 45% in size)
[17] = qHTS assay for identifying genotoxic compounds that show differential cytotoxicity against isogenic chicken DT40 cell lines with known DNA damage response pathways - Rev3 mutant cell line (AID 743014); also: nearly all actives have a fitted effect of over 55% in size
[18] = qHTS assay to identify small molecule antagonists of the thyroid receptor (TR) signaling pathway - cell viability counter screen (AID 743064); also: nearly all actives have a fitted effect of over 50% in size
Method in brief: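 GH3.TRE-Luc cells, 4 h pre-plating; cpd + T3 1 nM final; 37 °C 23.5 h; CellTiter-Fluor 30 min; fluorescence read.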

[19] = target: Androgen receptor (Homo sapiens) (UniProt P10275); assay: qHTS assay to identify small molecule agonists of the androgen receptor (AR) signaling pathway using the MDA cell line (AID 743040; also: nearly all actives have a fitted effect of over 20% in size)
Method in brief: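 MDA-kb2 breast carcinoma cells carrying MMTV-luciferase (responsive to AR and GR), plated 5 h then treated 16 h with compounds at 37C, 0% CO2. Read-out was ONE-Glo luminescence after 30 min at room temperature.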

Measured: Potency

Chain of Androgen receptor (Homo sapiens) (P10275 whole entry, looked up): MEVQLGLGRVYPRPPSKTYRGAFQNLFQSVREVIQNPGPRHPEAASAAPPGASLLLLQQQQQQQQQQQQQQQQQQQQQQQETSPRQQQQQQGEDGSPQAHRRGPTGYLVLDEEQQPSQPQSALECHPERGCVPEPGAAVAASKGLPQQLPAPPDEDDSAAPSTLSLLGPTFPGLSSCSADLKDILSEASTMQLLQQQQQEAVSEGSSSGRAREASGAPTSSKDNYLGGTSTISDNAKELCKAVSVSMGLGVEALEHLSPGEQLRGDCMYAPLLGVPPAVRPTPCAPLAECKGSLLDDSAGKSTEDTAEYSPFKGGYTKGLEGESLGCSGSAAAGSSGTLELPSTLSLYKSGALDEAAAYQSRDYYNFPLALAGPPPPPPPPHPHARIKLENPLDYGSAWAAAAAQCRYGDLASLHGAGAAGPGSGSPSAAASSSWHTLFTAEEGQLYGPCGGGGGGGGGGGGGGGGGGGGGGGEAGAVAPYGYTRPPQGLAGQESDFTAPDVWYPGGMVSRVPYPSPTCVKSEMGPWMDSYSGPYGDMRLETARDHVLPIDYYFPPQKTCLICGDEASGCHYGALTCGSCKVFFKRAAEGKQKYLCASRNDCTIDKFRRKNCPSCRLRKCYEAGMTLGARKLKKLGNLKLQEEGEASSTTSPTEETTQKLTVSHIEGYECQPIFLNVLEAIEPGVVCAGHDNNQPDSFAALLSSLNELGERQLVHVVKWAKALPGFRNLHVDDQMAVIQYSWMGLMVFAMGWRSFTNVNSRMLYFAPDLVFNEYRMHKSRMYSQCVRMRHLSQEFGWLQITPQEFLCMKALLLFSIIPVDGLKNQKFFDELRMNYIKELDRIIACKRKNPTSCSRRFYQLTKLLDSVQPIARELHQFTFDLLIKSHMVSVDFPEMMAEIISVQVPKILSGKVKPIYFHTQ
Chain of Estrogen receptor (Homo sapiens) (P03372 whole entry, looked up): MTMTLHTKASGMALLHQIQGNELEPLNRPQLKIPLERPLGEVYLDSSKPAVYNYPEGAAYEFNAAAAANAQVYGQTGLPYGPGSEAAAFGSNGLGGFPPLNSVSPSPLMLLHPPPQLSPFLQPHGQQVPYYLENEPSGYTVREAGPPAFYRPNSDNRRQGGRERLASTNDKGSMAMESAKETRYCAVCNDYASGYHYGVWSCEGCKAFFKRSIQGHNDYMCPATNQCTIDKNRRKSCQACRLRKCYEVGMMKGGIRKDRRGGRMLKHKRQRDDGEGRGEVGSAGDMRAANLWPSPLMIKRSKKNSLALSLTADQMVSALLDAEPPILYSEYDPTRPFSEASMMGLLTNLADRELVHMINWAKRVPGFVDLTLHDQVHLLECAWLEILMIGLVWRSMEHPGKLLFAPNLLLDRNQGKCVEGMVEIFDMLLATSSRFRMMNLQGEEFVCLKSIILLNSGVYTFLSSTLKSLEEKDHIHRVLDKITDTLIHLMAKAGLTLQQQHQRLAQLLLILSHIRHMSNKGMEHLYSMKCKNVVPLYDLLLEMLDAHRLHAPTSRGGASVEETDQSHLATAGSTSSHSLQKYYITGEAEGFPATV
Chain of Aromatase (Homo sapiens) (P11511 whole entry, looked up): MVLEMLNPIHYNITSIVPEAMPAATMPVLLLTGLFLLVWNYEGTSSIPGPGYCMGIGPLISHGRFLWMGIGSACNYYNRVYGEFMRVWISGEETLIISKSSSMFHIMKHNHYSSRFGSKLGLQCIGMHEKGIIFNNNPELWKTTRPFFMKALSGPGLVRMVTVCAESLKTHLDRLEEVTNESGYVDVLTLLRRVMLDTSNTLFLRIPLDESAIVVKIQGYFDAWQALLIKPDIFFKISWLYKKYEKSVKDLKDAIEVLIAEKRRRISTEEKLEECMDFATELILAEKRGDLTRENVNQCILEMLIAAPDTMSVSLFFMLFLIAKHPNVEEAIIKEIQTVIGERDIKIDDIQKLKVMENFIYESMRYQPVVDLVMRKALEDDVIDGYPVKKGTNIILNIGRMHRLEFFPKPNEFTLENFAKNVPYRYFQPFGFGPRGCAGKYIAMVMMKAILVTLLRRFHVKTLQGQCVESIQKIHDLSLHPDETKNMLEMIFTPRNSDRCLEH

CC[C@H]1OC(=O)C[C@@H](O)[C@H](C)[C@@H](O[C@@H]2O[C@H](C)[C@@H](O)[C@H](N(C)C)[C@H]2O)[C@@H](CCN2C[C@H](C)C[C@H](C)C2)C[C@@H](C)C(=O)/C=C/C(C)=C/[C@@H]1CO[C@@H]1O[C@H](C)[C@@H](O)[C@@H](OC)[C@H]1OC
not listed: [15] | [16] | [17] | [18] | [19]
inactive: all other assays above

CN1C(C(=O)Nc2ccccn2)C(=O)c2sc(Cl)cc2S1(=O)=O (centres undefined)
not listed: [2] | [3] | [4] | [6] | [14] | [17] | [18] | [19]
inactive: all other assays above

C=CC[N+]1([C@H]2C[C@H]3[C@@H]4CC[C@H]5C[C@H](O)[C@@H](N6CCOCC6)C[C@]5(C)[C@H]4CC[C@]3(C)[C@H]2OC(C)=O)CCCC1
active: [12] 26.6 µM
not listed: [2] | [3] | [4] | [6] | [7] | [19]
inactive: all other assays above

Cc1c(O)c(=O)ccn1C
not listed: [3] | [4] | [6] | [16] | [17] | [18] | [19]
inactive: all other assays above

O=C1CC[C@@H](C(=O)N[C@H]2C[C@@H]2c2ccccc2)N1
not listed: [3] | [4] | [6] | [7] | [8] | [16] | [17] | [19]
inactive: all other assays above

O=S(=O)(O)CC(S)CS (centres undefined)
inactive: [1] | [3] | [19] | [5] | [6] | [18] | [8] | [10] | [14] | Aromatase (Homo sapiens)
active: [15] 3.76 µM

CC(=O)NC[C@H]1CN(c2ccc(N3CCOCC3)c(F)c2)C(=O)O1
active: [12] 13.3 µM
not listed: [2] | [3] | [4] | [6] | [15] | [17] | [19]
inactive: all other assays above

N[C@@H](Cc1ccc(O)c(O)c1)C(=O)O
inactive: [1] | [17] | [15] | [16] | [5] | [18] | [7] | [8] | [10] | [14] | Aromatase (Homo sapiens)

COc1cc2c(c(OC)c1OC)-c1c(cc3c(c1OC)OCO3)C[C@@H](C)[C@](C)(O)C2
inactive: [1] | [17] | [16] | [5] | [18] | [7] | [8] | [10] | Aromatase (Homo sapiens)

CCSCC
not listed: [3] | [4] | [6] | [16] | [17] | [19]
inactive: all other assays above

NCC1CCC(C(=O)O)CC1 (centres undefined)
not listed: [3] | [4] | [6] | [16] | [17] | [19]
inactive: all other assays above

Cc1ccc2nc(-c3ccc(N)cc3)sc2c1S(=O)(=O)O
inactive: [1] | [17] | [16] | [5] | [6] | [8] | [9] | [11] | [14] | Aromatase (Homo sapiens)
active: [15] 26.9 µM | [12] 7.58 µM

C[Se]CC[C@H](N)C(=O)O
not listed: [3] | [4] | [6] | [13] | [14] | [16] | [17] | [19]
inactive: all other assays above

CC(C)COC(=O)OCN1C(=O)CN(CCN2CC(=O)N(COC(=O)OCC(C)C)C(=O)C2)CC1=O
active: [15] 0.188 µM
not listed: [2] | [3] | [4] | [6] | [7] | [17] | [18] | [19]
inactive: all other assays above

CCC1OC(=O)C[C@@H](O)[C@H](C)[C@@H](O[C@@H]2O[C@H](C)C[C@H](N(C)C)[C@H]2O)[C@@H](CC=O)C[C@@H](C)C(=O)/C=C/[C@]2(C)OC2C1C (some centres undefined)
active: [2] 11.9 µM and 4.73 µM | [15] 16.8 µM and 7.5 µM | [6] 26.6 µM and 23.7 µM | [9] 16.9 µM [inconclusive] | Aromatase (Homo sapiens) 26.6 µM
inactive: [1] | [4] | [19] | [5] | [10] | [11]

COC1[C@@H](O[C@@H]2O[C@H](C)[C@@H](O[C@H]3C[C@@](C)(O)[C@H](OC(=O)CC(C)C)[C@H](C)O3)[C@H](N(C)C)[C@H]2O)[C@@H](CC=O)C[C@@H](C)[C@@H](O)/C=C/C=C/C[C@@H](C)OC(=O)C[C@H]1OC(C)=O (some centres undefined)
not listed: [2] | [3] | [4] | [6] | [14] | [16] | [19]
inactive: all other assays above

c1ccc2c(c1)OCC(CN1CCCCC1)O2 (centres undefined)
not listed: [4] | [15] | [16] | [17]
inactive: all other assays above
